In PubChem BioAssay AID624122 (National Center for Advancing Translational Sciences (NCATS), 2012):
Activity calls are given as the source filed them.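 How the source made its calls: active means a dissociation constant for apoferritin binding could be measured by titration calorimetry; inconclusive means binding seen but dissociation constant not obtainable; inactive means no binding seen.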

Target: Ferritin light chain (Equus caballus) (UniProt P02791)
Test: Isothermal Titration Calorimetry Based Assay for Measurement of Binding Affinity to Apoferritin
Details: horse apoferritin
Source text: Anesthetic development has remained a largely empirical process. There are growing concerns about the cognitive effects of known general anesthetics and acceleration of the onset of neurodegenerative disease. The compounds' toxicity and multiple specific binding targets in the mammalian brain [4] has made them less attractive as drug leads. This isothermal titration calorimetry (ITC) assay is used to provide Kd binding affinity measurements for apoferritin, which is used here as a surrogate system to identify compounds with potential anesthetic properties. References: [1] S.L. Bianchi, T. Tran, C. Liu, S. Lin, Y. Li, J.M. Keller, R.G. Eckenhoff, and M.F. Eckenhoff, Brain and behavior changes in 12-month-old Tg2576 and nontransgenic mice exposed to anesthetics. Neurobiol Aging 29 (2008) 1002-10. Z. Xie, Y. Dong, U. Maeda, R.D. Moir, W. Xia, D.J. Culley, G. Crosby, and R.E. Tanzi, The inhalation anesthetic isoflurane induces a vicious cycle of apoptosis and amyloid beta-protein accumulation. J Neurosci 27 (2007) 1247-54. […]
In order to further triage primary hits identified from qHTS screen (AID 485281), ITC was utilized to evaluate direct binding signatures between filtered compounds and apoferritin and provide a complete thermodynamic characterization of selected compounds. […] Concentrations were then determined using absorption spectroscopy based on standards prepared in organic solvents. […]

Ferritin light chain (Equus caballus), sequence (P02791 2-175 limits assumed): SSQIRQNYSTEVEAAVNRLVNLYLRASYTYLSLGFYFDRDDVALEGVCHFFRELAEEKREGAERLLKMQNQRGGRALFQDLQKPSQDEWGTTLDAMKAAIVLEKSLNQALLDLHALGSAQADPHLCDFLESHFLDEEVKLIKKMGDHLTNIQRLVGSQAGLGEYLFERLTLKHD

Compound	Kd
COc1ccc(-c2ccc(=O)n(CC(=O)NCc3ccco3)n2)cc1	4.2 µM (active)
Cc1ccc(-c2ccc(=O)n(CC(=O)NCCc3ccccc3)n2)cc1	8.2 µM (active)
